According to PubChem BioAssay AID1210 (NMMLSC, 2008):
Active and inactive are the calls of the source.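 The calls were made as follows: active = blocks over 70% of labeled estradiol binding at 10 µM, or over a set limit at 100 nM; inactive = the rest.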

Target: Estrogen receptor beta (Homo sapiens) (UniProt Q92731)
Assay: ERbeta ligand binders by competition, primary screen, cell-based, Cos7 ERbeta-GFP, flow cytometry (AID 1210);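 also: 0% = DMSO vehicle wells and 100% = complete loss of labeled estradiol signal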
Conditions: fluorescent estrogen binding, stronger effect = higher value
[1] = ligand binding inhibition, at 0.1 µM

Estrogen receptor beta (Homo sapiens), sequence (Q92731 whole entry, looked up): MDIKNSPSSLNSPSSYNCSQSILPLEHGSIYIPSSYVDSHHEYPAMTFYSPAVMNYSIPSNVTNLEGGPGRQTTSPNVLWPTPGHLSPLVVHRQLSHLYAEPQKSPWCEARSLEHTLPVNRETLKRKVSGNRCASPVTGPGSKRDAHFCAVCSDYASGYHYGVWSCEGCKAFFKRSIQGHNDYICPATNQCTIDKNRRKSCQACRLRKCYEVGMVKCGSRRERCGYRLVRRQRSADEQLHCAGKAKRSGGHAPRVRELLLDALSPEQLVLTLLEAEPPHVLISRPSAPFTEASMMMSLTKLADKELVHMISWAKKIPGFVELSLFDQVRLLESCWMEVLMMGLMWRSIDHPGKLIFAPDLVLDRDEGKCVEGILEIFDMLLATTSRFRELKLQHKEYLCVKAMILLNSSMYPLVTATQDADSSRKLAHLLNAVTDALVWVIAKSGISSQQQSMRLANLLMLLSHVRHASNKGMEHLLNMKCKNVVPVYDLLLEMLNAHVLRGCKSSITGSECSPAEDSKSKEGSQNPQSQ

SMILES | inhibition (at 10 µM) | inhibition [1]
O=c1oc2ccccc2n1CCn1c2ccccc2c2nc3ccccc3nc21 | 70% (inactive) | 18%
CC(=O)NC12CC3CC(C1)CC(C(=O)OCC(=O)Nc1ncc(Cl)c(C)c1Cl)(C3)C2 | 12% (inactive) | 3%
O=c1[nH]c(N/N=C/c2ccc(O)cc2)nc2ccccc12 | 34% (inactive) | 13%
Cc1ccc(S(=O)(=O)N2CCCCC2)cc1C(=O)Nc1ncn[nH]1 | 13% (inactive) | 23%
COc1ccc2c(c1OC)C(=O)N1N=C(c3ccc(O)cc3)CC21 (stereo not drawn) | 21% (inactive) | 39%
O=C(Nc1cccc2cccc(NC(=O)c3ccco3)c12)c1ccco1 | 24% (inactive) | 22%
Nc1nc(N)c2sc3nc4c(cc3c2n1)CCC4 | 29% (inactive) | 7%
O=C(CSc1nc2c(cnn2-c2ccccc2)c(=O)[nH]1)c1ccc(Cl)cc1 | 39% (inactive) | 34%
Cc1cnc(C(=O)OCC(=O)c2csc(N3CCCCC3)n2)cn1 | 47% (inactive) | 23%
CC(C)(C)c1nnc2sc(SC/C(O)=C(\C#N)c3nc4ccccc4[nH]3)nn2c1=O | 31% (inactive) | 15%
COc1ccc(NC(=O)CN(c2ccccc2)S(=O)(=O)N(C)C)cc1OC | 40% (inactive) | 15%
Cc1cc(NC(=O)CSc2cn(CCNC(=O)c3ccc(Cl)cc3)c3ccccc23)no1 | 11% (inactive) | 31%
Cc1noc(C)c1COC(=O)c1cc2c3ccccc3n(C)c2s1 | 59% (inactive) | 4%
Cc1ccc2[nH]c(=O)c(-c3nc4ccccn4c3NCc3ccco3)cc2c1 | 56% (inactive) | 44%
O=C(NCc1ccco1)c1cc2c(s1)CSC2 | 32% (inactive) | 12%
CCc1cccc2c(C(=O)Cn3nnc(-c4ccc(OC)c(OC)c4)n3)c[nH]c12 | 53% (inactive) | 52%
COc1cc(C(Nc2ccccn2)c2ccc3ccc(C)nc3c2O)cc(OC)c1O (stereo not drawn) | 0% (inactive) | 20%
O=C(NNC(=O)c1ccc(SCC2CCCO2)c([N+](=O)[O-])c1)c1ccc(Cl)c([N+](=O)[O-])c1 (stereo not drawn) | 0% (inactive) | 4%
Oc1ccccc1N=Nc1nc(-c2ccccc2)c(-c2ccccc2)[nH]1 | 36% (inactive) | 36%
O=C(Cn1c(=O)n(Cc2ccco2)c(=O)c2c3c(sc21)CCCCC3)Nc1ccccc1 | 37% (inactive) | 39%

SMILES | inhibition (at 10 µM) | inhibition [1]
O=c1c(OC2OC(CO)C(O)C(O)C2O)c(-c2ccc(O)c(O)c2)oc2cc(O)cc(O)c12 (stereo not drawn) | 36% (inactive) | 46%
Cc1ccccc1Nc1nnc(SCC(=O)NC(=O)NCc2ccco2)s1 | 0% (active) | 67%
O=C(Cn1ncc2c(=O)oc3ccccc3c21)Nc1nc2ccccc2s1 | 35% (inactive) | 7%
CCC(=O)Nc1ccc(C(=O)Cn2nc(C(=O)O)c3ccccc3c2=O)cc1 | 64% (inactive) | 1%
CC(C)C1Nc2c(O)cc(Cl)c([N+](=O)[O-])c2C2C=CCC21 (stereo not drawn) | 28% (inactive) | 5%
O=C(NCc1ccco1)c1cc2ccc(O)cc2oc1=O | 44% (inactive) | 38%
O=C(Cc1cn2ccsc2n1)OCc1nc2ccccc2s1 | 58% (inactive) | 24%
O=[N+]([O-])c1ccc(Cl)c2c1C1C=CCC1C(c1ccccn1)N2 (stereo not drawn) | 0% (inactive) | 19%
O=C(Nc1ccc2nn(-c3ccccc3)nc2c1)c1ccc2c(c1)OCO2 | 27% (inactive) | 14%
O=C(CSc1nnc(-c2ccc(OC(F)F)cc2)o1)NC(=O)NCc1ccco1 | 39% (inactive) | 44%
COc1cc(/C=C2\OC(=O)c3c(OC)cccc32)ccc1O | 55% (inactive) | 28%
CCOc1cccc2cc(-c3nnc(NCc4ccco4)s3)c(=O)oc12 | 26% (inactive) | 28%
Oc1ccc(-c2cn3c(n2)SCC3)cc1O | 33% (inactive) | 22%
O=C(Nc1ccc2oc(-c3ccc4ccccc4c3)nc2c1)c1cccs1 | 42% (inactive) | 36%
COc1ccc(N=Cc2sc(O)c3ccccc23)cc1 | 47% (inactive) | 22%
Nc1ccc2nc(CN3CCOCC3)[nH]c2c1 | 6% (inactive) | 47%
Cc1cc(=O)[nH]c(SCC(=O)NCc2ccco2)n1 | 59% (inactive) | 3%
COc1ccc2c(c1)[nH]c1c(=O)n(N)cnc12 | 4% (inactive) | 30%
Cc1cc2oc(=O)cc(COC(=O)c3n[nH]c4ccccc34)c2cc1C | 68% (inactive) | 18%
